# Measurements as given in paper PMC11006913.
# Residue numbers refer to the chain shown, from its start.
# Experiments:
# Assay in all cases: PBM; 200 nM protein, PBS
# Conditions in all cases: dsDNA, one strand shown
# [1] = target: HOXB4 (Homo sapiens, UniProt P17483 148-234, V174I)
# [2] = target: HOXD13 (Homo sapiens, UniProt P35453 263-343, T313R)
# [3] = target: T1, NKX2-6 (Homo sapiens, UniProt A6NCS4 118-204, F151L)
# T1 sequence: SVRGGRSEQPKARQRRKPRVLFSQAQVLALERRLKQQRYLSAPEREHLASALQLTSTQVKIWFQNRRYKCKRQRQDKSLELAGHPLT
# [4] = target: T2, NKX2-4 (Homo sapiens, UniProt Q9H2Z4 175-261, P217L)
# T2 sequence: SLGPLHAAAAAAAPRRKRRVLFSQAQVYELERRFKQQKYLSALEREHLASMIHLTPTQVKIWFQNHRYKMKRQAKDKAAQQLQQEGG
# [5] = target: T3, NKX2-4 (Homo sapiens, UniProt Q9H2Z4 175-261, T231S)
# T3 sequence: T2 sequence with L43P, T57S
# [6] = target: T4, NKX2-4 (Homo sapiens, UniProt Q9H2Z4 175-261)
# T4 sequence: T2 sequence with L43P
# [7] = target: T5, NKX2-4 (Homo sapiens, UniProt Q9H2Z4 175-261, R246Q)
# T5 sequence: T2 sequence with L43P, R72Q
# [8] = target: PITX2 (Homo sapiens, UniProt Q99697 72-157)
# HOXD13, sequence (P35453 263-343 T313R): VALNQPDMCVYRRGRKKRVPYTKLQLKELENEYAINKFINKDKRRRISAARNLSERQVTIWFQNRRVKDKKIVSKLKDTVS
# HOXB4, sequence (P17483 148-234 V174I): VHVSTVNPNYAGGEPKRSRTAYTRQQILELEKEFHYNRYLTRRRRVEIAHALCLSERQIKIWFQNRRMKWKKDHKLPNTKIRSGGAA
sequence,measurement,setting,value
TAATTGAA,binding signal,[1],"13.6 upbm affinity estimate (log intensity, higher = more binding, comparable within an allelic series)"
GCCCCCCA,binding signal,[2],"9.1 upbm affinity estimate (log intensity, higher = more binding, comparable within an allelic series)"
GTCCTGCA,binding signal,[3],"9.4 upbm affinity estimate (log intensity, higher = more binding, comparable within an allelic series)"
ACGCTGCG,binding signal,[4],"9.63 upbm affinity estimate (log intensity, higher = more binding, comparable within an allelic series)"
same,binding signal,[5],"9.6 upbm affinity estimate (log intensity, higher = more binding, comparable within an allelic series)"
same,binding signal,[6],"9.57 upbm affinity estimate (log intensity, higher = more binding, comparable within an allelic series)"
same,binding signal,[7],"9.58 upbm affinity estimate (log intensity, higher = more binding, comparable within an allelic series)"
GAGCTGGC,binding signal,[4],"9.65 upbm affinity estimate (log intensity, higher = more binding, comparable within an allelic series)"
same,binding signal,[5],"9.66 upbm affinity estimate (log intensity, higher = more binding, comparable within an allelic series)"
same,binding signal,[6],"9.73 upbm affinity estimate (log intensity, higher = more binding, comparable within an allelic series)"
same,binding signal,[7],"9.66 upbm affinity estimate (log intensity, higher = more binding, comparable within an allelic series)"
ACGGAAGG,binding signal,[8],"7.95 upbm affinity estimate (log intensity, higher = more binding, comparable within an allelic series)"
CGCGCGAG,binding signal,[2],"9.52 upbm affinity estimate (log intensity, higher = more binding, comparable within an allelic series)"
